Bioassay records (PubChem BioAssay)
Shown are actives, neighbours in structure and some others; about 0.29% of the full set was active somewhere.
Y pestis TopoI: blocks Yersinia pestis topoisomerase I activity; Y. pestis Topo-I cleavage product accumulation, plate reader; activity, % at 10 µM; 0.064% of 360,000 active; AID 504884; in the data active = activity above about 50%, passing the limit was not always enough
Mtb hypoxia rep: reduces hypoxia-regulated biosensor signal in M. tuberculosis; M. tuberculosis hypoxia-regulated fluorescent reporter, fluorescence; fluorescence inhibition, % (concentration not given with the values); 0.1% of 300,000 active; AID 1159583; in the data active = fluorescence inhibition mostly above about 23%, no sharp cut-off; inactive = mostly below about 17%
Vc quorum ag-1: inducers of Vibrio cholerae quorum light production without autoinducers | V. cholerae BH1578 lux reporter, luminescence, 6 h | AID 588436 | activation, % at 18.7 µM | 0.16% of 350,000 active; in the data active = activation mostly above about 9.7%, no sharp cut-off
Vc quorum ag-2: induces V. cholerae light production without autoinducers; shares compounds with Vc quorum ag-1; V. cholerae BH1578 lux reporter, luminescence, 6 h; activation, % at 50 µM; 620 tested, under 10 active; call rule not given here
HeLa 24h tox: kills HeLa cells within 24 hours. shares compounds with Vc quorum ag-1. HeLa viability, CellTiter-Glo ATP luminescence. activity change, negative = cytotoxicity, % at 35 µM. 25 tested, under 10 active;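 active = signal drop with fitted half-maximal concentration at or below twice the highest valid dose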
A number is an active result; i = inactive; nt = no result shown; + = active, no number.

SMILES	Y pestis TopoI	Mtb hypoxia rep	Vc quorum ag-1	Vc quorum ag-2	others
NC(=NOC(=O)Cc1ccccc1[N+](=O)[O-])c1ccccn1	nt	i	nt	nt
COc1ccc(S(=O)(=O)N(C)C[C@H]2Oc3ccc(NC(=O)C4CC4)cc3C(=O)N([C@H](C)CO)C[C@@H]2C)cc1	i	nt	i	nt
Cc1cc(C(=O)Cn2nc(C(=O)O)c3ccccc3c2=O)c(C)n1CC(F)(F)F	i	i	i	nt
O=C(NN=Cc1ccccn1)C12CC3CC(CC(C3)C1)C2	nt	i	nt	nt
O=C(C1CC=CC2CCN(Cc3ccccc3)C(=O)C21)N1CCOCC1 (configuration not stated)	nt	i	nt	nt
Cc1ncc(S(=O)(=O)c2ccccc2)c(-c2ccc(Cl)cc2Cl)n1	i	i	17	i
Cc1ccc(CC(=O)NC2CCCC2)cc1	nt	nt	nt	nt	HeLa 24h tox=i
CC(=O)N1CCC(=O)N(C(C)C)c2ccccc21	i	i	25	i
CCOc1ccccc1-c1cc(C(=O)NN=C(C)c2cccnc2)c2ccccc2n1	nt	i	nt	nt
CC(=O)N1CCCc2ccccc21	i	i	i	nt
O=c1c2ccccc2nnn1CSc1nnc(-c2cccnc2)n1-c1ccccc1F	i	i	i	i
O=C(/C=C/c1ccc(OCCCF)cc1)NCc1ccc(Cl)cc1	i	nt	39	i
COc1cc2ccccc2cc1C(=O)N/N=C/c1cccnc1	i	nt	i	nt
O=C(Nc1cccc(-c2ccc(N3CCOCC3)nn2)c1)c1ccccc1Cl	i	i	i	i
COc1ccc(OCCOC(=O)c2cccs2)cc1	i	i	524	i
CC=C(C)C(=O)Nc1cccc(C2=NOC3(C2)CC(C(N)=O)N(C(=O)CCCCC)C3)c1 (configuration not stated)	nt	i	nt	nt
COc1ccc(NC(=O)CCS(=O)(=O)c2ccc3c(c2)CCCN3C(C)=O)cc1Cl	i	i	17	i
Cc1ccc(-n2c(SCn3nnc4ccccc4c3=O)nnc2-c2cccnc2)c(C)c1	i	i	i	nt
CCCCCCNC(=O)N1CC=CC(c2ccc(OC)cc2)N(Cc2ccc(F)cc2)C(=O)C1 (configuration not stated)	nt	i	nt	nt
COc1cccc(CNC(=O)c2ccc(NC(=O)C3=CSCCO3)cc2)c1	i	i	i	nt
CCOC(=O)CC1C(=O)NCCN1C(=O)c1cccc(C(F)(F)F)c1 (configuration not stated)	i	i	17	i
CC(C)c1ccc(C(=O)OCC(=O)NC2CCCC2)cc1	i	i	+	i
N#C/C(=N/Nc1ccc([N+](=O)[O-])cc1)C(=N)N1CCCCC1	i	nt	i	nt
CCOc1ccc2nc(SCC(=O)NC(=O)NCc3ccco3)[nH]c2c1	i	nt	32	i
CN(C)c1ccc(C=Nn2c(COc3ccccc3)n[nH]c2=S)cc1	nt	i	nt	nt
SMILES	Y pestis TopoI	Mtb hypoxia rep	Vc quorum ag-1	Vc quorum ag-2	others
CS(=O)(=O)c1ccc(Cl)c(NC(=O)C2CCCN(C(=O)c3ccc(Cl)cc3)C2)c1 (configuration not stated)	i	i	i	nt
O=C(COC(=O)C1CCC1)Nc1ccc(Oc2ccccc2)cc1	i	i	i	i
COc1ccc(OCCOC(=O)CCS(=O)(=O)c2ccc(C)cc2)cc1	i	i	i	i
Cc1cccc(-c2noc(-c3ccccc3C(=O)NCC3CCCO3)n2)c1 (configuration not stated)	i	nt	i	i
Cc1cc(C(F)(F)F)c2c(=O)[nH]c(=O)n(Cc3ccccc3)c2n1	i	i	nt	nt
CC(=O)c1nn(-c2ccccc2)cc1C(=O)c1ccc(C)cc1	i	i	i	nt
N#Cc1ccccc1NC(=O)CNc1ccccc1N1CCCCC1	i	i	160	i
O=C(COC(=O)c1ccc(Cl)cc1)NC1CCCCCC1	i	i	i	nt
CCOC(=O)CSc1nc2ccccc2c(=O)n1CC	i	i	i	nt
CCC(C)N1CC(=O)N2C(c3ccc(OC)cc3OC)c3[nH]c4ccccc4c3C[C@H]2C1=O (some centres not stated)	i	i	i	nt
CCc1ccc(C(=O)OCC(=O)NC2CCCC2)cc1	i	i	nt	i
COc1ccc2oc(C(=O)OCC(=O)N3C(C)CCCC3C)c(C)c2c1 (configuration not stated)	i	i	i	nt
COc1cc(SC)ccc1C(=O)OCC(=O)NC1CCCC1	i	i	741	i
CCOCCCNC(=O)C(NC(=O)CNC(=O)c1ccccc1)c1ccccc1 (configuration not stated)	i	i	28	i
COc1ccc(NC(=O)CCCN2C(=O)CN(C)C2=O)cc1Cl	i	i	i	nt
Cc1ncc(S(=O)(=O)c2ccc(Cl)cc2)c(N)n1	i	i	i	nt
O=C(CSc1ccccn1)NN=Cc1ccccc1[N+](=O)[O-]	nt	i	nt	nt
Cc1ccc(C(=O)OCC(=O)NC2CCCC2)cc1C	i	i	+	i
CCOc1ccc(-n2nnnc2SCC(=O)Nc2ccc(NC(C)=O)cc2)cc1	i	i	i	nt
CC(C)=C1SC(N2CCCCC2)=NC1=O	i	nt	i	nt
